Measured values from PubChem BioAssay (NCI).
The panel holds about 79,000 compounds, 15% with a hit somewhere; the sample as a whole holds those more often. Active and inactive are the calls of the source. Cut-off read from the data, not from the text of the source: active = growth inhibition above about 70%; inactive = the rest.

Legend:
[1] = NCI Yeast Anticancer Drug Screen. Data for the rad52 strain (AID 147);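 note: 0% = growth of vehicle-treated control cultures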; details: S. cerevisiae rad52 mutant growth inhibition, stronger effect = higher value
In short: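 Read-out: growth inhibition versus vehicle-treated controls. Cells were a DNA repair-deficient yeast strain treated with compounds.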

[2] = NCI Yeast Anticancer Drug Screen. Data for the wt1 strain (AID 149);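 note: 0% = growth of vehicle-treated wt1 cultures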; details: S. cerevisiae wt1 strain (SPY 50644) growth inhibition, stronger effect = higher value
In short: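 Readout: yeast growth inhibition, normalised to vehicle controls, in the wt1 strain exposed to test compounds.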

[3] = NCI Yeast Anticancer Drug Screen. Data for the rad50EPP+ strain (AID 151);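 note: 0% = growth of vehicle-treated control cultures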; details: S. cerevisiae rad50 mutant strain, stronger effect = higher value
In short: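 Growth inhibition read against vehicle controls in rad50EPP+ yeast, a strain altered in DNA damage repair, after compound exposure.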

[4] = NCI Yeast Anticancer Drug Screen. Data for the rad50 strain (AID 155);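 note: 0% = growth of vehicle-only cultures of the same strain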; details: S. cerevisiae rad50 strain growth inhibition, stronger effect = higher value
In short: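 Compounds were tested on a yeast strain with an engineered DNA damage repair alteration; the reported value is growth inhibition normalised to vehicle treatment.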

[5] = NCI Yeast Anticancer Drug Screen. Data for the mec2-1 strain (AID 157); details: S. cerevisiae mec2-1 strain, stronger effect = higher value
In short: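 Yeast mec2-1 mutant treated with compound. Readout: growth inhibition vs vehicle controls.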

[6] = NCI Yeast Anticancer Drug Screen. Data for the rad14 strain (AID 159);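 note: 0% = growth of vehicle-treated control cultures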; details: S. cerevisiae rad14 strain growth inhibition, stronger effect = higher value
In short: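 Compound-treated yeast with a defined DNA-repair lesion; growth inhibition normalised to vehicle-treated cultures.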

[7] = NCI Yeast Anticancer Drug Screen. Data for the sgs1 mgt1 strain (AID 161);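 note: 0% = growth of cultures given vehicle only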; details: S. cerevisiae sgs1 mgt1 strain, stronger effect = higher value
In short: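 Mutant yeast exposed to compound; growth scored against vehicle-only wells.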

[8] = NCI Yeast Anticancer Drug Screen. Data for the CLN2oe strain (AID 163);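 note: 0% = growth of vehicle-only control cultures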; details: S. cerevisiae CLN2oe strain, stronger effect = higher value
In short: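 Read-out: yeast growth inhibition, expressed relative to vehicle-only controls. The strain bears an engineered cell-cycle alteration.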

[9] = NCI Yeast Anticancer Drug Screen. Data for the cln2 rad14 strain (AID 165);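 note: 0% = growth equal to vehicle treated cultures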; details: S. cerevisiae cln2 rad14 strain, stronger effect = higher value
In short: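 cln2 rad14 yeast strain; compound exposure; growth inhibition read vs vehicle controls.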

[10] = NCI Yeast Anticancer Drug Screen. Data for the bub3 strain (AID 167); details: S. cerevisiae bub3 mutant strain, stronger effect = higher value
In short: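 Growth of a checkpoint-deficient yeast mutant is measured after compound exposure. Values represent inhibition relative to vehicle.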

[11] = NCI Yeast Anticancer Drug Screen. Data for the wt2 strain (AID 169);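 note: 0% = growth of vehicle-treated yeast cultures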; details: S. cerevisiae wt2 strain growth inhibition, stronger effect = higher value
In short: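 Read-out: growth inhibition versus vehicle-treated control cultures after compound exposure of the yeast strain.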

[12] = NCI Yeast Anticancer Drug Screen. Data for the mlh1 strain (AID 171);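 note: 0% = growth of vehicle-treated control cultures of the same strain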; details: S. cerevisiae mlh1 strain growth inhibition, stronger effect = higher value
In short: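 Read-out: growth inhibition versus vehicle controls. Strain: engineered yeast with a defined DNA repair or cell cycle defect, compound-treated.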

[13] = NCI Yeast Anticancer Drug Screen. Data for the sgs1 strain (AID 173);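 note: 0% = growth of vehicle-only control cultures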; details: S. cerevisiae sgs1 mutant, stronger effect = higher value
In short: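 Read-out: yeast growth inhibition relative to vehicle controls, following compound exposure of a strain with a defined DNA repair/cell cycle alteration.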

[14] = NCI Yeast Anticancer Drug Screen. Data for the mlh1 rad18 strain (AID 175); details: S. cerevisiae mlh1 rad18 strain growth inhibition, stronger effect = higher value
In short: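 Yeast w/ defined DNA-repair lesions; compound exposure; growth vs vehicle controls → % inhibition.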

[15] = NCI Yeast Anticancer Drug Screen. Data for the rad18 strain (AID 177); details: S. cerevisiae rad18 mutant growth inhibition, stronger effect = higher value
In short: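 Readout: growth inhibition vs vehicle controls. Cells: genetically altered yeast strain, DNA repair defect.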

[16] = at 5.0 µM (retest, dose inferred, filed as 0.5)
[17] = at 50.0 µM (retest, dose inferred, filed as 5.0)

Measured: growth inhibition

OB(O)c1ccccc1C#Cc1ccccc1B(O)O
inactive: [1]; at 1.2 µM 2% | [1]; at 3.7 µM 7% | [1]; at 11.0 µM 24% | [1]; at 33.0 µM 59% | [2]; at 1.2 µM -2% | [2]; at 3.7 µM 0% | [2]; at 11.0 µM 6% | [2]; at 33.0 µM 18% | [2]; at 100.0 µM 59% | [3]; at 1.2 µM 0% | [3]; at 3.7 µM 6% | [3]; at 11.0 µM 36% | [3]; at 33.0 µM 69% | [4]; at 1.2 µM 7% | [4]; at 3.7 µM 17% | [4]; [16] 12% | [4]; at 11.0 µM 47% | [4]; at 50.0 µM 61.5% | [5]; at 1.2 µM -6% | [5]; at 3.7 µM 1% | [5]; [16] 5% | [5]; at 11.0 µM 13% | [5]; at 33.0 µM 43% | [5]; [17] 50% | [5]; at 50.0 µM 50% | [6]; at 1.2 µM -1% | [6]; at 3.7 µM 3% | [6]; at 11.0 µM 14% | [6]; at 33.0 µM 41% | [7]; [16] 4% | [7]; [17] 44% | [7]; at 50.0 µM 64.2% | [8]; at 1.2 µM -2% | [8]; at 3.7 µM 1% | [8]; at 11.0 µM 13% | [8]; at 33.0 µM 38% | [9]; [16] 9% | [9]; [17] 39% | [10]; at 1.2 µM -7% | [10]; at 3.7 µM -8% | [10]; [16] -1% | [10]; at 11.0 µM -8% | [10]; at 33.0 µM 8% | [10]; [17] 20% | [10]; at 50.0 µM 58% | [11]; at 1.2 µM -1% | [11]; at 3.7 µM -3% | [11]; at 11.0 µM 3% | [11]; at 33.0 µM 18% | [12]; at 1.2 µM 1% | [12]; at 3.7 µM 1% | [12]; at 11.0 µM 12% | [12]; at 33.0 µM 27% | [13]; at 1.2 µM -1% | [13]; at 3.7 µM 4% | [13]; at 11.0 µM 17% | [13]; at 33.0 µM 35% | [14]; [16] 20% | [14]; at 50.0 µM 68.2% | [15]; at 1.2 µM -4% | [15]; at 3.7 µM 0% | [15]; at 11.0 µM 8% | [15]; at 33.0 µM 40%
active: [1]; at 100.0 µM 95% | [3]; at 100.0 µM 85% | [4]; at 33.0 µM 84% | [4]; [17] 79% | [4]; at 100.0 µM 96% | [5]; at 100.0 µM 87% | [6]; at 100.0 µM 97% | [8]; at 100.0 µM 86% | [9]; at 50.0 µM 70.3% | [10]; at 100.0 µM 79% | [11]; at 100.0 µM 93% | [12]; at 100.0 µM 94% | [13]; at 100.0 µM 91% | [14]; [17] 79% | [15]; at 100.0 µM 95%

CCOC(=O)C1=C(C)NC(C)=C(C(=O)OCC)C1c1ccc(C)cc1
active: [1]; at 33.0 µM 97% | [1]; at 100.0 µM 95% | [2]; at 33.0 µM 97% | [2]; at 100.0 µM 96% | [4]; at 33.0 µM 96% | [4]; at 50.0 µM 88.7% | [4]; at 100.0 µM 96% | [5]; at 33.0 µM 97% | [5]; at 50.0 µM 91.5% | [5]; at 100.0 µM 95% | [6]; at 33.0 µM 96% | [6]; at 100.0 µM 93% | [7]; [17] 75% | [7]; at 50.0 µM 91.8% | [8]; at 33.0 µM 96% | [8]; at 100.0 µM 95% | [9]; at 50.0 µM 90% | [10]; at 3.7 µM 78% | [10]; at 11.0 µM 91% | [10]; at 33.0 µM 97% | [10]; [17] 90% | [10]; at 50.0 µM 91.3% | [10]; at 100.0 µM 95% | [11]; at 33.0 µM 96% | [11]; at 100.0 µM 96% | [12]; at 33.0 µM 96% | [12]; at 100.0 µM 95% | [14]; [17] 79% | [14]; at 50.0 µM 90.2% | [15]; at 33.0 µM 96% | [15]; at 100.0 µM 96%
inactive: [1]; at 1.2 µM 27% | [1]; at 3.7 µM 43% | [1]; at 11.0 µM 64% | [2]; at 1.2 µM 28% | [2]; at 3.7 µM 19% | [2]; at 11.0 µM 57% | [3]; at 1.2 µM -21% | [3]; at 3.7 µM -27% | [3]; at 11.0 µM -25% | [3]; at 33.0 µM -13% | [3]; at 100.0 µM 27% | [4]; at 1.2 µM 30% | [4]; at 3.7 µM 31% | [4]; [16] -24% | [4]; at 11.0 µM 59% | [4]; [17] 21% | [5]; at 1.2 µM 27% | [5]; at 3.7 µM -6% | [5]; [16] -24% | [5]; at 11.0 µM 39% | [5]; [17] 7% | [6]; at 1.2 µM 17% | [6]; at 3.7 µM 14% | [6]; at 11.0 µM 69% | [7]; [16] -20% | [8]; at 1.2 µM 26% | [8]; at 3.7 µM 13% | [8]; at 11.0 µM 33% | [9]; [16] -31% | [9]; [17] 29% | [10]; at 1.2 µM 61% | [10]; [16] -13% | [11]; at 1.2 µM 5% | [11]; at 3.7 µM 7% | [11]; at 11.0 µM 53% | [12]; at 1.2 µM 8% | [12]; at 3.7 µM 9% | [12]; at 11.0 µM 55% | [14]; [16] -37% | [15]; at 1.2 µM -2% | [15]; at 3.7 µM -2% | [15]; at 11.0 µM 20%
